Laboratory results: PubChem BioAssay AID1273 (Columbia University Molecular Screening Center, 2008)
Screen size: about 130,000 compounds; about 1,200 (0.92%) were called active.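 The calls were made as follows: active = inhibition above the mean plus 3 SD, with well images judged a real hit on visual review (cut at about 60% in these data, passing the limit was not always enough); inconclusive = inhibition over the cutoff but images rejected on review; inactive = inhibition not above the cutoff.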 Shown is part of a subset that was picked to be rich in actives.

Experiment: inhibitors of insulin promoter-driven GFP, primary screen, imaging, TRM-6 cells (human fetal islet line), eGFP reporter, cell count (AID 1273;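 as to normalized cell count: cells exposed to compound for 48 h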)
Settings: at 2 µM; inhibition: stronger effect = higher value; normalized cell count: measured here: cell count, toxicity

| SMILES | inhibition | normalized cell count [%] |
| --- | --- | --- |
| COP(=O)(OC)C(NC(=O)c1ccc(C)cc1)C(Cl)(Cl)Cl (stereo not given) | 78.6% (active) | 102 |
| Cc1ccsc1C(=O)C1CCCN(Cc2ccc(O)cc2)C1 (stereo not given) | 11.1% (inactive) | 139 |
| CCN(CC)C(=O)c1ccc(NC(=O)c2cc(-n3cnnc3)ccc2Cl)cc1 | 86.7% (active) | 44.7 |
| CN(C)P(=S)(Nc1ccccc1)C(Cl)(Cl)Cl (stereo not given) | 26.7% (inactive) | 29.6 |
| CCOP(=O)(OCC)C(NC(=O)c1ccc(C)cc1)C(Cl)(Cl)Cl (stereo not given) | -37.5% (inactive) | 107 |
| Cc1ccc(-c2nn(CCC#N)cc2C(=O)O)cc1C | -30% (inactive) | 85.1 |
| CC(=O)c1ccc(OC(NC(=O)Cc2ccccc2)C(Cl)(Cl)Cl)cc1 (stereo not given) | -6.45% (inactive) | 137 |
| CC(c1ccccc1)(c1ccccc1)c1ccncc1 | 27.3% (inactive) | 109 |
| O=C(OCCN1CCOCC1)C1(c2ccccc2)CCCC1 | -36.4% (inactive) | 95.2 |
| C=CCN(CC=C)C(=O)Nc1ccc(OCC)cc1 | 36.8% (inactive) | 88.5 |
